The source holds several records for some structures; these can differ, active in one and inactive in another. The source made the active and inactive calls. The calls were made as follows: active = hit-call score of the fitted dose curve at least 0.9, where 1 is the maximum; inactive = score below 0.9.

Read-out in the assay: Transforming Growth Factor (TGFB1), TGFB1 (gene 7040)
In words: LTEA_HepaRG_TGFB1: Life Technologies and Expression Analysis (LTEA) Assay for Transforming Growth Factor (TGFB1) Transporter using HepaRG (AID 2283533). Conditions: mRNA level, 48 h; actives raise or lower the signal. The procedure:
LTEA_HepaRG is a cell based, multiplexed-readout assay that uses HepaRG, a human liver cell line, with measurements taken at 48 hours after chemical dosing on a 96-well plate.LTEA_HepaRG_TGFB1 is one of 102 assay component(s) measured in the LTEA HepaRG cell culture assay. It is a marker of Cell proliferation, survival, death.Data from the assay component LTEA_HepaRG_TGFB1 was analyzed into 1 endpoint. This assay endpoint, LTEA_HepaRG_TGFB1, was analyzed with bidirectional fitting relative to DMSO as the negative control and baseline of activity. Using a type of inducible reporter, measures of mRNA induction for gain or loss-of-signal activity can be used to understand regulation of transcription factor activity. To generalize the intended target to other relatable targets, this assay endpoint is annotated to the growth factor intended target family, where the subfamily is transforming growth factor beta.
A total of 1060 chemcials from the ToxCast library were tested in eight-point concentration-response experiments. Cell culture and cytotoxicity assays were conducted at Thermo Fisher Scientific's Custom Services facility (Madison, WI). A single lot of human HepaRG cells (Thermo Fisher Scientific, Frederick, MD) was used for the cell culture experiments. 96-well format collagen type I coated plates of human HepaRG cells were prepared using established methods. Briefly, cryopreserved HepaRG cells were thawed, plated at a density of approximately 100,000 cells/well in HepaRG Thaw, Plate, and General Purpose media (HPRG770, Thermo Fisher Scientific), and incubated for 48 hours. 0.5% DMSO was selected as vehicle control to balance the requisite need of DMSO in HepaRG cultures to maintain differentiation (for example, baseline metabolism, proportions of hepatocytes vs. cholangiocytes), while enabling further hepatic receptor pathway activation (for example, PXR and CAR) in response to chemical exposure. 48 hours after plating, the culture medium was replaced with HepaRG Serum-Free Incudtion Media. Cells were exposed to each test chemical in duplicate and maintained in CO2 incubators for another 48 hours. Chemical plates were thawed to room temperature and 200x concentrations of treatment groups were prepared. 8-point conentration-reponse curves were made with the highest exposure at 100 uM, followed by half-log dilutions, all in 0.5% DMSO. Each test plate contained variouse controls, induction positive controls (1mM phenobarbital), cytotoxicity positive controls ([…] aflatoxin B1), vehicle controls (0.5% DMSO), and total lysis controls (0.5% DMSO). Cell morphology images were taken using an Essen IncuCyte FLR automated microscope, with six 96-well plates imaged in about 24 minutes. Images were captured and exported and JPEG files. Spent culture media was transfered to black-well plates for the LDH assay, and remaining media was sorted at -80 C for later use. Cells were treated with RLT buffer and frozen until shipped for gene expression analysis. Total RNA was isolated from the cell suspension in 75 uL of Buffer RLT (Qiagen, Germantown, MD 20874) by Quintiles/Expression Analysis (Durham, NC) using a custom isolation procedure. Total RNA from each plate well was transferred to a preamplification plate. Fluidigm's 96.96 Dynamic ArrayTM (Fluidigm, Amsterdam, the Netherlands) technology was used for gene expression analyses by quantitative reverse transcription polymerase chain reaction (qRT-PCR, performed by Quintiles/Expression Analysis, Durham, NC)89. Standard TaqManTM Assays (Applied Biosystems/ThermoFisher Scientific, Foster City, CA) were used to assess the expression of 93 genes selected based on their selectivity and sensitivity to important hepatic receptors known to be modulated by environmental chemicals; importance in human hepatocyte functionality; and hepatotoxicity. […]
For `CO/C=C(/C(=O)OC)c1ccccc1Oc1cc(Oc2ccccc2C#N)ncn1`, the call was inactive.
`C=CC1(C)OC(=O)N(c2cc(Cl)cc(Cl)c2)C1=O` (stereo not given): the molecule was called inactive.
In the case of `COC(=O)C(C)Oc1ccc(Oc2ccc(Cl)cc2Cl)cc1` (stereo not given), the molecule was classed as inactive.
`N#Cc1nn(-c2c(Cl)cc(C(F)(F)F)cc2Cl)c(N)c1S(=O)C(F)(F)F` (stereo not given): the result was inactive.
As usually defined, the AC50 is the concentration at which the activity in the assay is half-maximal. As to `Fc1ccc(Oc2ccnc3cc(Cl)cc(Cl)c23)cc1`, the AC50 is 50 µM (active).
Consider `COP(=S)(OC)Oc1nc(Cl)c(Cl)cc1Cl`, for which the outcome was inactive.
For `CCOc1cc(Oc2ccc(C(F)(F)F)cc2Cl)ccc1[N+](=O)[O-]`, the concentration at half-maximal activity (AC50) was 19 µM (active).
The same measure, in the same setting: for `N#Cc1cc(Br)c(O)c(Br)c1` the value was 14.2 µM (active).
With `Oc1ccccc1-c1ccccc1`, the molecule was classed as inactive.
`COC(=O)c1ccccc1C(=O)OC`: the call was inactive.
Same read-out and setting: under `CNC(=O)ON=CC(C)(C)SC` stands “inactive”; under `CC(Oc1ccc(Cl)cc1Cl)C(=O)O` (stereo not given), “inactive”.
Turning to `CCCC1COC(Cn2cncn2)(c2ccc(Cl)cc2Cl)O1` (stereo not given), the AC50 is 27.3 µM (active).
As to `O=C(O)COc1nc(Cl)c(Cl)cc1Cl`, the call was inactive.
Turning to `Cc1cc(Cl)ccc1OCC(=O)O`, the molecule was called inactive.
Same read-out and setting: for `CCOC(=O)CC(SP(=S)(OC)OC)C(=O)OCC` (stereo not given) the value was “inactive”.
Take `CCc1nn(C)c(C(=O)NCc2ccc(C(C)(C)C)cc2)c1Cl`: the AC50 was 50 µM (active).
For `CCOC(=O)C(Cl)Cc1cc(-n2nc(C)n(C(F)F)c2=O)c(F)cc1Cl` (stereo not given), the molecule was called inactive.
Consider `CNC(=S)S`, for which the call was inactive.
Take `C#CCOS(=O)OC1CCCCC1Oc1ccc(C(C)(C)C)cc1` (stereo not given): the concentration at half-maximal activity (AC50) is 50 µM (active).
On to `COC(=O)C=C(C)OP(=O)(OC)OC`, for which the call was inactive.
The same measure, in the same setting: under `COc1ccc(C(c2ccc(OC)cc2)C(Cl)(Cl)Cl)cc1` stands “inactive”; under `CC(C)Oc1cc(-n2nc(C(C)(C)C)oc2=O)c(Cl)cc1Cl`, “inactive”; under `CCOP(=S)(OCC)SCn1c(=O)oc2cc(Cl)ccc21`, “inactive”.
Still for that read-out and setting: for `CCCCC(CC)COC(=O)c1ccccc1C(=O)OCC(CC)CCCC` (stereo not given) the value was “inactive”; for `CS/C(C)=N/OC(=O)N(C)SN(C)C(=O)O/N=C(\C)SC`, “inactive”.
On to `OC(c1ccc(Cl)cc1)(c1cncnc1)c1ccccc1Cl` (stereo not given), for which the AC50 is 50 µM (active).
With `CCON=C(CC)C1=C(O)CC(c2c(C)cc(C)cc2C)CC1=O` (stereo not given), the result was inactive.
On to `CC(C)C1(C)N=C(c2nc3ccccc3cc2C(=O)O)NC1=O` (stereo not given), for which the molecule was classed as inactive.
For `CC1COC(Cn2cncn2)(c2ccc(Oc3ccc(Cl)cc3)cc2Cl)O1` (stereo not given), the AC50 is 89.8 µM (active).
Regarding `C=CCC1=C(C)[C@@H](OC(=O)[C@@H]2[C@@H](C=C(C)C)C2(C)C)CC1=O`, the molecule was classed as inactive.
For `CCCN(CCC)c1c([N+](=O)[O-])cc(S(N)(=O)=O)cc1[N+](=O)[O-]`, the concentration at half-maximal activity (AC50) is 93.9 µM (active) and the outcome was inactive.
Turning to `CN(C)C(=S)SSC(=S)N(C)C`, the molecule was classed as inactive.
The same measure, in the same setting: for `Cc1ccc(-c2c(Cl)nc(C#N)n2S(=O)(=O)N(C)C)cc1` the value was “inactive”; for `CCNc1nc(Cl)nc(NCC)n1`, “inactive”; for `O=C(O)c1nc(Cl)ccc1Cl`, “inactive”.
With `CCNc1nc(Cl)nc(NC(C)C)n1`, the call was inactive.
As to `COC(=O)N(OC)c1ccccc1COc1ccn(-c2ccc(Cl)cc2)n1`, the concentration at half-maximal activity (AC50) is 50 µM (active).
As for `CCCCNC(=O)n1c(NC(=O)OC)nc2ccccc21`, the molecule was classed as inactive.
